Test results reported in PubChem BioAssay AID488789 (Broad Institute, 2010).
Entries with a potency or affinity are not part of this list. Results filed as inconclusive are left out. Activity calls are given as the source filed them.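 How the source made its calls: active means samples whose fitted half-maximal inhibition concentration is no more than ten times the top valid dose tested; inconclusive means flat response between -70 and -30, or invalid curve fit; inactive means flat within 30 of zero, potency above limit, or signal rising.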

The compounds below were run against Trypsin (Sus scrofa) (UniProt P00761) (assay: trypsin protease activity blockade – biochemical, quenched peptide fluorescence, cherry-pick, selectivity assay for Rce1 protease inhibitor project, dose response (AID 488789;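 further: more negative means stronger trypsin inhibition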)). Conditions: porcine trypsin, quenched peptide cleavage fluorescence; series mostly up to 10 µM.
Chain of Trypsin (Sus scrofa) (P00761 whole entry, looked up): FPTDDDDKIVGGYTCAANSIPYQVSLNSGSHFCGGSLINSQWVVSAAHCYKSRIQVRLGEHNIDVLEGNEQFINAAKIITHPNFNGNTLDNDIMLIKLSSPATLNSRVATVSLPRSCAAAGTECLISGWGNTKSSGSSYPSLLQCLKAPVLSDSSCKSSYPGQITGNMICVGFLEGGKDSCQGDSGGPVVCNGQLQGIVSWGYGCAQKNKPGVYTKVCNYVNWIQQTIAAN
`CCn1nc(C)cc1C(=O)NC1CC(C)(C)Cc2c1cnn2-c1cccc(F)c1` (configuration not stated) was tested, and the outcome was “inactive”.
In the case of `CCN(CC)CCN(Cc1cc2cc3c(cc2[nH]c1=O)OCO3)C(=S)NCc1ccco1`, the outcome is reported as “inactive”.
For `CCOc1ccc2[nH]c(=O)c(CN(CCN3CCOCC3)Cc3nnnn3C(C)(C)CC)cc2c1`, the outcome was “inactive”.
For `COc1ccc(C2Nc3ccccc3C(=O)N2Cc2ccccc2)cc1COc1ccccn1` (configuration not stated), the outcome was “inactive”.
For `CC1(c2nnc(-c3cccc(Cl)c3)o2)CC(c2cccc(F)c2)=NO1` (configuration not stated), the outcome was “inactive”.
With `O=C(N/N=C/C1CC=CCC1)c1ccc(O)cc1O` (configuration not stated) the outcome was “inactive”.
In the case of `COc1ccc(S(=O)(=O)N(CC(=O)N2CCCC2)Cc2ccccc2)cc1`, the outcome is reported as “inactive”.
`CN(C)c1ccc(/C=N/NC(=O)CNC(=O)c2ccco2)cc1` was tested, and the outcome was “inactive”.
`COc1ccc(-c2cc(C(=O)N3CCN(c4ccccc4)CC3)c3ccccc3n2)cc1` was tested, and the outcome was “inactive”.
For `O=C(O)CCc1ccc(-c2cccs2)n1Cc1ccco1`, the outcome was “inactive”.
`Cc1cc(=O)n2ccccc2c1C#N` was tested, and the outcome was “inactive”.
In the case of `C=C(C)C1(O)OC(=O)C=C1OC` (configuration not stated), the outcome is reported as “inactive”.
With `COc1ccc(CCN(C)C(=O)c2ccc(S(=O)(=O)Nc3ccccc3C)cc2)cc1OC` the outcome was “inactive”.
With `O=C(/C=C/c1cn(-c2ccccc2)nc1-c1cccs1)NCCN1CCOCC1` the outcome was “inactive”.
For `Cc1cc(Cl)c2oc(C(=O)N3CCN(C(=O)c4ccco4)CC3)c(C)c2c1`, the outcome was “inactive”.
`O=[N+]([O-])c1ccc(-c2cnc(SC(c3ccccc3)c3ccccc3)[nH]2)cc1` was tested, and the outcome was “inactive”.
With `CCOC(=O)[C@@H]1[C@H]2COc3ccc(Br)cc3[C@@H]2N2C(=O)N(c3cccc(Cl)c3)C(=O)[C@]12C` the outcome was “inactive”.
`Cc1cccc(OCCCN2C(=O)C(=O)c3cc(C)ccc32)c1` was tested, and the outcome was “inactive”.
In the case of `CCN1CCN(c2ccc(NC(=O)c3cccc(OCc4ccccc4)c3)cc2)CC1`, the outcome is reported as “inactive”.
With `COC(C[C@@H]1O[C@@H]1C(=O)[C@@H](C)OCc1ccccc1)OC` the outcome was “inactive”.
`O=C(Nc1cc(S(=O)(=O)N2CCOCC2)ccc1N1CCCC1)c1cnccn1` was tested, and the outcome was “inactive”.
With `COc1ccc(C(=O)/C=C/c2ccc(OC)cc2OC)c(O)c1` the outcome was “inactive”.
In the case of `Cc1ccc(Nc2nc(-c3ccc(S(=O)(=O)N4CCOCC4)cc3)cs2)cc1Cl`, the outcome is reported as “inactive”.
In the case of `CN1CCN(C(=O)c2ccc(-c3cccs3)s2)CC1`, the outcome is reported as “inactive”.
`COc1ccc(-n2c(SCc3ccc([N+](=O)[O-])cc3)nnc2-c2ccc(C)cc2)cc1` was tested, and the outcome was “inactive”.
In the case of `CCCCOc1ccc(-c2cc(C(F)(F)F)c(C#N)c(SCC(=O)O)n2)cc1`, the outcome is reported as “inactive”.
With `CN1CCN(C(=S)NC(=O)c2ccccc2Cl)CC1` the outcome was “inactive”.
`CN(C(=O)COC(=O)c1cc([N+](=O)[O-])ccc1Sc1ccccc1)C1CCS(=O)(=O)C1` (configuration not stated) was tested, and the outcome was “inactive”.
`COc1ccc(OC)c(NC(=O)c2cc3oc4ccccc4c3cc2O)c1` was tested, and the outcome was “inactive”.
For `COCCCNC(=S)NCCNc1nc2cc(C)cc(C)c2cc1C#N`, the outcome was “inactive”.
For `COc1cccc(CNc2nc3nc(C)cc(C)n3n2)c1`, the outcome was “inactive”.
In the case of `CCO[C@@H]1OC(C(=O)N2CCN(Cc3ccccc3)CC2)=C[C@H](c2ccccc2)[C@H]1CCCO`, the outcome is reported as “inactive”.
In the case of `Nc1c(Cl)cc(C2=NCCn3nc4cc(C(F)(F)F)ccc4c32)cc1Cl`, the outcome is reported as “inactive”.
With `CCOc1ccc(NC(=O)CCSc2ccc(C)cc2)cc1` the outcome was “inactive”.
With `COc1ccc(OCC(=O)NS(=O)(=O)c2ccc(Cl)cc2)cc1` the outcome was “inactive”.
With `CC(=O)Nc1ccc(Cl)cc1C1COC(=O)C1=N` (configuration not stated) the outcome was “inactive”.
In the case of `O=C(C1CCC(=O)N(C2CC2)C1)N1CCN(c2ccccc2Cl)CC1` (configuration not stated), the outcome is reported as “inactive”.
